# Article PMC7862700, “An all-to-all approach to the identification of sequence-specific readers for epigenetic DNA modifications on cytosine”
# Key:
# Assay in all cases: DAPPL (digital affinity profiling via proximity ligation, sequencing); 10 mM Tris-HCl pH 7.5, 50 mM NaCl, 1 mM DTT, 4% glycerol, room temperature, 30 min; GST-TFs on glutathione beads, 16-mer random dsDNA library, 0.1% formaldehyde crosslink after washing; high values mean tight binding
# FEV = target: T1, FEV (Homo sapiens, UniProt Q99581 1-238); conditions: protein: recombinant; tags: N-terminal GST; dsDNA, one strand shown
# T1 sequence: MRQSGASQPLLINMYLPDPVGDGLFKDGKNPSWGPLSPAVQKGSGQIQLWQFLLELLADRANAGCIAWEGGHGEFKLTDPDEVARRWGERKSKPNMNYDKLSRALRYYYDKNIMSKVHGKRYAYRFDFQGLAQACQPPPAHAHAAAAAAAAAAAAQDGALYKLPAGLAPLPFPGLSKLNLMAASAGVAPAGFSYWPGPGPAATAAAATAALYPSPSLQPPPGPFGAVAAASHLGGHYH
# Outline: (§1)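 A tag-only sample was pooled with DNA-barcoded human transcription factors that had been expressed in yeast as GST fusions and captured on glutathione beads. The pools were incubated for 30 min at room temperature with 200 nmole of a random double-stranded 16-mer DNA library in Tris/NaCl/DTT/glycerol buffer, then washed, crosslinked with 0.1% formaldehyde, proximity-ligated (BsaI/T4 ligase, 1 h, 37 °C), PCR-amplified and sequenced on an Illumina NextSeq500. Binding signal is each hexamer's read frequency for a factor divided by its frequency for the tag-only sample.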
# ETV5 = ETV5 (Homo sapiens, UniProt P41161 1-510); conditions: protein: recombinant; tags: N-terminal GST; dsDNA, one strand shown
# Outline: as §1
# HSF1 = HSF1 (Homo sapiens, UniProt Q00613 1-529); conditions: protein: recombinant; tags: N-terminal GST; chain copies: 3; dsDNA, one strand shown
# Outline: as §1
# SPIC = target: T2, SPIC (Homo sapiens, UniProt Q8N5J4 1-248); conditions: protein: recombinant; tags: N-terminal GST; dsDNA, one strand shown
# T2 sequence: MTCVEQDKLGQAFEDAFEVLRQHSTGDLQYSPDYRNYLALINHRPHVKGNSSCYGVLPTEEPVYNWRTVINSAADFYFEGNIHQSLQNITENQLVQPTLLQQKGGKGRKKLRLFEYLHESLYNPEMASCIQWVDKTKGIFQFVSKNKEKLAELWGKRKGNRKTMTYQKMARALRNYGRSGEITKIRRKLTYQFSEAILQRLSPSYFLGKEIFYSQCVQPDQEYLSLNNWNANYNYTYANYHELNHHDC
# Outline: as §1
# ELF4 = ELF4 (Homo sapiens, UniProt Q99607 1-663); conditions: protein: recombinant; tags: N-terminal GST; dsDNA, one strand shown
# Outline: as §1
# ELK4 = target: T3, ELK4 (Homo sapiens, UniProt P28324-2 1-405); conditions: protein: recombinant; tags: N-terminal GST; dsDNA, one strand shown
# T3 sequence: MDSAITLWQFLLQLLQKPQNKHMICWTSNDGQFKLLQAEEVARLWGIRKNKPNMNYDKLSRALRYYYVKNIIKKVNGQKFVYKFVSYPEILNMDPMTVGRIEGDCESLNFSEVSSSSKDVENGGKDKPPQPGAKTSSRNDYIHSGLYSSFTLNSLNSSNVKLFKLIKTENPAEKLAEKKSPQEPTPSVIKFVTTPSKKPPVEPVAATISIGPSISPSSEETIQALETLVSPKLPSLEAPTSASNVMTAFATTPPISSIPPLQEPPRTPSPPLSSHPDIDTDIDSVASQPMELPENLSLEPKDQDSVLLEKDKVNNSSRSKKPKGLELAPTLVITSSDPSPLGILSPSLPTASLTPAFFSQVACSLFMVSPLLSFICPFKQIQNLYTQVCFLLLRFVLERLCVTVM
# Outline: as §1
# ETV2 = target: T4, ETV2 (Homo sapiens, UniProt O00321 1-342); conditions: protein: recombinant; tags: N-terminal GST; dsDNA, one strand shown
# T4 sequence: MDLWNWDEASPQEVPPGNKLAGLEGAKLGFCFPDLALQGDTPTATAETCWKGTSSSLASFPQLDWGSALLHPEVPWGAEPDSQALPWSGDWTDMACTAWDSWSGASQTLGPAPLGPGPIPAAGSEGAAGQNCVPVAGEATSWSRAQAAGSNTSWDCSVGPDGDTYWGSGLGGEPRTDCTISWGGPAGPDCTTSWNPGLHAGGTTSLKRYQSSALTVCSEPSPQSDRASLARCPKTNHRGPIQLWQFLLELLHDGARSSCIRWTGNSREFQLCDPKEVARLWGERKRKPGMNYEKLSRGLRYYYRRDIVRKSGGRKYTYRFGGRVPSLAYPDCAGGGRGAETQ
# Outline: as §1
# ELF3 = target: T5, ELF3 (Homo sapiens, UniProt P78545 1-371); conditions: protein: recombinant; tags: N-terminal GST; dsDNA, one strand shown
# T5 sequence: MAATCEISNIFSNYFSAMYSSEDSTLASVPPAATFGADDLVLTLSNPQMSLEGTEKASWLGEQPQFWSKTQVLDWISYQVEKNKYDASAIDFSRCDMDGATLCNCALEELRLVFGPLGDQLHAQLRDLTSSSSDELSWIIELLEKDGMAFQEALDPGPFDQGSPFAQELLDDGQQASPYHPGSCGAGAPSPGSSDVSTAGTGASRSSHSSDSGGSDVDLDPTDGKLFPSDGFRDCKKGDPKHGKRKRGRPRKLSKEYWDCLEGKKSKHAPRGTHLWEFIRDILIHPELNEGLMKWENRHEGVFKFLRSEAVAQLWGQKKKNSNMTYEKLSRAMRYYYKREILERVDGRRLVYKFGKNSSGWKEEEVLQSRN
# Outline: as §1
# CRX = CRX (Homo sapiens, UniProt O43186 1-299); conditions: protein: recombinant; tags: N-terminal GST; dsDNA, one strand shown
# Outline: as §1
# ETV1 = ETV1 (Homo sapiens, UniProt P50549 1-477); conditions: protein: recombinant; tags: N-terminal GST; dsDNA, one strand shown
# Outline: as §1
# ERF = target: T6, ERF (Homo sapiens, UniProt P50548 1-548); conditions: protein: recombinant; tags: N-terminal GST; dsDNA, one strand shown
# T6 sequence: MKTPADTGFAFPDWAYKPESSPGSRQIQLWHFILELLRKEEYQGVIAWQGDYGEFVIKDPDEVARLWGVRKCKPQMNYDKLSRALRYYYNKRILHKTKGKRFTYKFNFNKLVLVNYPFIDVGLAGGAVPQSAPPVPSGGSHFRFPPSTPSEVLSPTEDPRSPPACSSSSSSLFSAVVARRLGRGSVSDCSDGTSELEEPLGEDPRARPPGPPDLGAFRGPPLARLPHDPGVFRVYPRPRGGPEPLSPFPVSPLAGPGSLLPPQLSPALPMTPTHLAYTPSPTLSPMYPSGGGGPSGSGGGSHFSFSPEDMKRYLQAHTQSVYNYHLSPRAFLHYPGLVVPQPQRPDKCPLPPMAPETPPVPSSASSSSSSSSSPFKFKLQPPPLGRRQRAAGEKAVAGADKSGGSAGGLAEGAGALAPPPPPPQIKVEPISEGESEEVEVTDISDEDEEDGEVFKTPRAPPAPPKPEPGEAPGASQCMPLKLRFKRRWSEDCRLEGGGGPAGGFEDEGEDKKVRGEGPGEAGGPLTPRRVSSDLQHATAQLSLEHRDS
# Outline: as §1
# ETV3L = target: T7, ETV3L (Homo sapiens, UniProt Q6ZN32 1-361); conditions: protein: recombinant; tags: N-terminal GST; dsDNA, one strand shown
# T7 sequence: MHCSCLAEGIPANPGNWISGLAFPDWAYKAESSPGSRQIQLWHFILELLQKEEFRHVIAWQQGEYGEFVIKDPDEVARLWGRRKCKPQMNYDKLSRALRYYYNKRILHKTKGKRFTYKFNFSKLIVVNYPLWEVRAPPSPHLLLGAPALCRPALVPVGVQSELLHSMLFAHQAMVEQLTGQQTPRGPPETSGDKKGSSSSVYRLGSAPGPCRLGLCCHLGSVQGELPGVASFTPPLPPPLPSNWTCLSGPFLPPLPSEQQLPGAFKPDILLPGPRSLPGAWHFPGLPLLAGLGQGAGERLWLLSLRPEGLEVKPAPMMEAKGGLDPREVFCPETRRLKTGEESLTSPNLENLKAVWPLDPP
# Outline: as §1
# ETS2 = target: T8, ETS2 (Homo sapiens, UniProt P15036 1-469); conditions: protein: recombinant; tags: N-terminal GST; dsDNA, one strand shown
# T8 sequence: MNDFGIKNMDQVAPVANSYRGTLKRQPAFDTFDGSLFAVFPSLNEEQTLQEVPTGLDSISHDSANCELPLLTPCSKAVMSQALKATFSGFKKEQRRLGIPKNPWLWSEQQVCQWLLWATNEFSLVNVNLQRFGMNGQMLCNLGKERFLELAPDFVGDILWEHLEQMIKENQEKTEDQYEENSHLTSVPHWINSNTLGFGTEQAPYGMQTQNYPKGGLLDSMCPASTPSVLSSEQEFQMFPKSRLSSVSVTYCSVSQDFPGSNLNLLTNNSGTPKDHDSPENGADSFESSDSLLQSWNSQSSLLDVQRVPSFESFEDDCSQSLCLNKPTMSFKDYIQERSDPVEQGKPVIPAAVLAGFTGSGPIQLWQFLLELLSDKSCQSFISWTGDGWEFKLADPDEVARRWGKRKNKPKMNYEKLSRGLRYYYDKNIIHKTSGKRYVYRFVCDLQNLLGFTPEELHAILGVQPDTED
# Outline: as §1
# SPDEF = target: T9, SPDEF (Homo sapiens, UniProt O95238 1-335); conditions: protein: recombinant; tags: N-terminal GST; dsDNA, one strand shown
# T9 sequence: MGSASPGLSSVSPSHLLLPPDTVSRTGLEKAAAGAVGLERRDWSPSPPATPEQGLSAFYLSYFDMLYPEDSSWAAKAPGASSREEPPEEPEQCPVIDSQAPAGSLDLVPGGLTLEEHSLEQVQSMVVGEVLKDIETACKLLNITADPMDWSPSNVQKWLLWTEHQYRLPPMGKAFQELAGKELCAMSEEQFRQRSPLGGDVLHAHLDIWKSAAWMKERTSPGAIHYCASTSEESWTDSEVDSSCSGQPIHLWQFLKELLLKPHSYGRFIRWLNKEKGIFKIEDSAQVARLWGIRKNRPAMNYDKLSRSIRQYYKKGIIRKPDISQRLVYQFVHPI
# Outline: as §1
# ETV7 = target: T10, ETV7 (Homo sapiens, UniProt Q9Y603 1-341); conditions: protein: recombinant; tags: N-terminal GST; dsDNA, one strand shown
# T10 sequence: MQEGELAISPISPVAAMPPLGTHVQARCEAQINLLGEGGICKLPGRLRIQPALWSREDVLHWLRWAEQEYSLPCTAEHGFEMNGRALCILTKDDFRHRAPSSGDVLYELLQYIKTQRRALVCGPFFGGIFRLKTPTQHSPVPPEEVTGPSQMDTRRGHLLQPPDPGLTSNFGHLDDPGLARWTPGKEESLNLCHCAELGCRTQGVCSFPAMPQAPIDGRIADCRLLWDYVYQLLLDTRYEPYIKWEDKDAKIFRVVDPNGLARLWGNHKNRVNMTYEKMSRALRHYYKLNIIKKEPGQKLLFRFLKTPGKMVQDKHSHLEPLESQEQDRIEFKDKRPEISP
# Outline: as §1
# ELF5 = target: T11, ELF5 (Homo sapiens, UniProt Q9UKW6-2 1-255); conditions: protein: recombinant; tags: N-terminal GST; dsDNA, one strand shown
# T11 sequence: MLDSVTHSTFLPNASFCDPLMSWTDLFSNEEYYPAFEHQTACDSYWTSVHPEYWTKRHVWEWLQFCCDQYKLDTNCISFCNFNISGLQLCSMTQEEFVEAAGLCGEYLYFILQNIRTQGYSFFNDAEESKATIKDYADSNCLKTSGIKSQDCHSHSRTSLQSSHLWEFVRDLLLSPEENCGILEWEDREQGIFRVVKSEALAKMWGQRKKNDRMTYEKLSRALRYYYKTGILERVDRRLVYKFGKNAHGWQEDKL
# Outline: as §1
# ETV3 = target: T12, ETV3 (Homo sapiens, UniProt P41162-2 1-143); conditions: protein: recombinant; tags: N-terminal GST; dsDNA, one strand shown
# T12 sequence: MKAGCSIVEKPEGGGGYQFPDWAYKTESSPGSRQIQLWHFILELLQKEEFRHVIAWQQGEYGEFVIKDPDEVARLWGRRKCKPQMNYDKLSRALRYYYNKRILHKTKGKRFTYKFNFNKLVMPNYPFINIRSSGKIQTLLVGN
# Outline: as §1
# ETV6 = ETV6 (Homo sapiens, UniProt P41212 1-452); conditions: protein: recombinant; tags: N-terminal GST; dsDNA, one strand shown
# Outline: as §1
# ELF4, sequence (Q99607 whole entry): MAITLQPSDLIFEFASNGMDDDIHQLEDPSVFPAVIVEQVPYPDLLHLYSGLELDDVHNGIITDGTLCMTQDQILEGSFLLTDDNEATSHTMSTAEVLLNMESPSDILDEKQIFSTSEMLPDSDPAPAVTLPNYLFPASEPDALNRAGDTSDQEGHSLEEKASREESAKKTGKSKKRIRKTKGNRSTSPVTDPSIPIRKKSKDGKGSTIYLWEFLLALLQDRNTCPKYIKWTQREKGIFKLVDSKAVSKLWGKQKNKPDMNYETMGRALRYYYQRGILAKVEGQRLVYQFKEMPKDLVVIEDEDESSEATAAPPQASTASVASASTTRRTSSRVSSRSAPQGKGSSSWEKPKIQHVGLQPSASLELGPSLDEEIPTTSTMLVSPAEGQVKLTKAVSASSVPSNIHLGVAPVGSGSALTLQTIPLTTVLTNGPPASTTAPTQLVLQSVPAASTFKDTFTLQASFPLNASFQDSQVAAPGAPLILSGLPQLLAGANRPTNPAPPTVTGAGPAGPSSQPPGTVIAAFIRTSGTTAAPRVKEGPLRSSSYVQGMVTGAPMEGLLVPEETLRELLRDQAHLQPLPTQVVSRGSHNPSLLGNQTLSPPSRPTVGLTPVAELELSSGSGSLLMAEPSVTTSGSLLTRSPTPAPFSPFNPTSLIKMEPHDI
# HSF1, sequence (Q00613 whole entry): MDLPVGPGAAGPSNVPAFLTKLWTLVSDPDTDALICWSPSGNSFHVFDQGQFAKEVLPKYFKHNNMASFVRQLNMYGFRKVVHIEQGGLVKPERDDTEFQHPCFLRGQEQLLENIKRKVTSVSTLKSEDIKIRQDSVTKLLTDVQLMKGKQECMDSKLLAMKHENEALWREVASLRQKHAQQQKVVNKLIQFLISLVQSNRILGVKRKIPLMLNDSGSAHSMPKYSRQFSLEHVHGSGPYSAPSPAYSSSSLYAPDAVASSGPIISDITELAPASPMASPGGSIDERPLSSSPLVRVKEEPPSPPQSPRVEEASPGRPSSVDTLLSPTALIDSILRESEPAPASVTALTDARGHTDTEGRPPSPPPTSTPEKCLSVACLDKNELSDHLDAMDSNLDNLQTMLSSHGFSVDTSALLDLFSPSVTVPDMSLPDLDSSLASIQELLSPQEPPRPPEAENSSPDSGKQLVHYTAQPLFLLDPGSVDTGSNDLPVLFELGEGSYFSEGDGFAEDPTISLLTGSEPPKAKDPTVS
# ETV6, sequence (P41212 whole entry): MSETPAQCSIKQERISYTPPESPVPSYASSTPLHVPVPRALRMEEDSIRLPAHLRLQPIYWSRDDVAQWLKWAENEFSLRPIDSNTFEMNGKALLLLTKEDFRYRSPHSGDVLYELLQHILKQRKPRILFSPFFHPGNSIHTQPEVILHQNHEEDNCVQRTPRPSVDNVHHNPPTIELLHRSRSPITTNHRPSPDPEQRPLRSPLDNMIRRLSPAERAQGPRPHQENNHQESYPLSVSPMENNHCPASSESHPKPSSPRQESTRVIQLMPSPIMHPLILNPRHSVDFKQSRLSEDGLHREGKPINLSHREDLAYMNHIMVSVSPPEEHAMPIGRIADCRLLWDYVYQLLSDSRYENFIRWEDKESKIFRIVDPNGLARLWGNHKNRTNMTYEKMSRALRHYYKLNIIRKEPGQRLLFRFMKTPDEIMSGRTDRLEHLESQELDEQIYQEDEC
# CRX, sequence (O43186 whole entry): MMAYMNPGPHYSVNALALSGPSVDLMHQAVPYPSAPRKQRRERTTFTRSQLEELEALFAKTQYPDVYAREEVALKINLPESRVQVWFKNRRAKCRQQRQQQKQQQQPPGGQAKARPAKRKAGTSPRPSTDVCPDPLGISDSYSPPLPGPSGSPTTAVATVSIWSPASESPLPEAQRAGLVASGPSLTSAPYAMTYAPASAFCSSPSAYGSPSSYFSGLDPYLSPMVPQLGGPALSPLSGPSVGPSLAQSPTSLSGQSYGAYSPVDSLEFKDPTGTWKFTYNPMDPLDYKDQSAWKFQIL
# ETV1, sequence (P50549 whole entry): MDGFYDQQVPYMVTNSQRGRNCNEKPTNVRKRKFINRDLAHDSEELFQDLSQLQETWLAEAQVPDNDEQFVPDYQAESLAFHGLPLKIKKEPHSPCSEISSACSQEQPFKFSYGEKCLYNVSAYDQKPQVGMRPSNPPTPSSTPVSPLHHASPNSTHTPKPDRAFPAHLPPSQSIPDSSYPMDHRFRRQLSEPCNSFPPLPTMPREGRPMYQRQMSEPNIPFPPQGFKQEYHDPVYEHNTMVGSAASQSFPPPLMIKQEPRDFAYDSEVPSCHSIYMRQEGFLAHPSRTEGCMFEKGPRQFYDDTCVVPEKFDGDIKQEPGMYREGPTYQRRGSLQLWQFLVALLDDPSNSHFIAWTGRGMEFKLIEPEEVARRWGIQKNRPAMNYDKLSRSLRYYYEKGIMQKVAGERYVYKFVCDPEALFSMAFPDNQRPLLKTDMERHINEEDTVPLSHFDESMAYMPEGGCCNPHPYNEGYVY
# ETV5, sequence (P41161 whole entry): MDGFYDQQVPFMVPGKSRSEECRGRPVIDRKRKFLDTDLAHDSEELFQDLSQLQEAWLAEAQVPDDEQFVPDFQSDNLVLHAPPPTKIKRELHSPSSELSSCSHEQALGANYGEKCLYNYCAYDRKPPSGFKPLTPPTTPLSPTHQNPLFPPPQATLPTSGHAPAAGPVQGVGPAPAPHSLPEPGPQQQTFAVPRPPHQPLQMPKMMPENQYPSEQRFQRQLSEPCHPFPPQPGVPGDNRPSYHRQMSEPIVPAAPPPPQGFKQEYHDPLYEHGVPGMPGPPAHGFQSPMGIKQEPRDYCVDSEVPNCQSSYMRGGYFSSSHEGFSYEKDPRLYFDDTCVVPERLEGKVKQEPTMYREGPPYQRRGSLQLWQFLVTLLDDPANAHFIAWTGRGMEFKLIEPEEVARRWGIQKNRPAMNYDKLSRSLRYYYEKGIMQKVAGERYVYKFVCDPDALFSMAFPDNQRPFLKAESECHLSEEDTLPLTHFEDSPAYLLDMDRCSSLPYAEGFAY
sequence,measurement,setting,value
ACTCCC,binding signal,FEV,"1.32 fold enrichment (6-mer frequency, TF over GST control)"
same,binding signal,ETV5,"1.42 fold enrichment (6-mer frequency, TF over GST control)"
same,binding signal,HSF1,"1.15 fold enrichment (6-mer frequency, TF over GST control)"
same,binding signal,SPIC,"1.46 fold enrichment (6-mer frequency, TF over GST control)"
same,binding signal,ELF4,"1.31 fold enrichment (6-mer frequency, TF over GST control)"
same,binding signal,ELK4,"1.32 fold enrichment (6-mer frequency, TF over GST control)"
same,binding signal,ETV2,"1.11 fold enrichment (6-mer frequency, TF over GST control)"
same,binding signal,ELF3,"1.25 fold enrichment (6-mer frequency, TF over GST control)"
same,binding signal,CRX,"1.13 fold enrichment (6-mer frequency, TF over GST control)"
same,binding signal,ETV1,"1.25 fold enrichment (6-mer frequency, TF over GST control)"
same,binding signal,ERF,"1.44 fold enrichment (6-mer frequency, TF over GST control)"
same,binding signal,ETV3L,"1.19 fold enrichment (6-mer frequency, TF over GST control)"
same,binding signal,ETS2,"1.27 fold enrichment (6-mer frequency, TF over GST control)"
same,binding signal,SPDEF,"1.32 fold enrichment (6-mer frequency, TF over GST control)"
same,binding signal,ETV7,"1.31 fold enrichment (6-mer frequency, TF over GST control)"
same,binding signal,ELF5,"1.38 fold enrichment (6-mer frequency, TF over GST control)"
same,binding signal,ETV3,"1.47 fold enrichment (6-mer frequency, TF over GST control)"
same,binding signal,ETV6,"1.47 fold enrichment (6-mer frequency, TF over GST control)"
